Laboratory results reported in PubChem BioAssay (NCI).
Compounds without any hit were thinned out: in the full panel of roughly 79,000, 15% have a hit. Unmarked numbers belong to inactive results. The source made the active and inactive calls. No stated cut-off is given here; in the data, active means growth inhibition above about 70%; inactive means the rest. Where a SMILES comes first, the peptide text is derived from it. The star is where a group is joined. Cbz = O=C(OCc1ccccc1)*

Key:
[1] = NCI Yeast Anticancer Drug Screen. Data for the rad50 strain (AID 155);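 further: 0% = growth of vehicle-only cultures of the same strain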; settings: S. cerevisiae rad50 strain growth inhibition; at 50.0 µM; stronger effect = higher value
Procedure, shortened: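 Readout: growth inhibition relative to vehicle-treated cultures. Compound exposure was carried out in a genetically defined yeast strain deficient in DNA damage repair.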

[2] = NCI Yeast Anticancer Drug Screen. Data for the mec2-1 strain (AID 157); settings: S. cerevisiae mec2-1 strain, at 50.0 µM, stronger effect = higher value
Procedure, shortened: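 Readout is yeast growth inhibition, normalised to vehicle-treated controls, in the mec2-1 strain exposed to compound.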

[3] = NCI Yeast Anticancer Drug Screen. Data for the sgs1 mgt1 strain (AID 161);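 further: 0% = growth of cultures given vehicle only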; settings: S. cerevisiae sgs1 mgt1 strain, at 50.0 µM, stronger effect = higher value
Procedure, shortened: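 Growth of a repair-deficient yeast mutant was monitored after compound treatment and expressed as inhibition relative to vehicle-treated cultures.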

[4] = NCI Yeast Anticancer Drug Screen. Data for the cln2 rad14 strain (AID 165);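 further: 0% = growth equal to vehicle treated cultures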; settings: S. cerevisiae cln2 rad14 strain, at 50.0 µM, stronger effect = higher value
Procedure, shortened: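 Relative to vehicle controls, growth inhibition of compound-treated cln2 rad14 yeast was recorded.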

[5] = NCI Yeast Anticancer Drug Screen. Data for the bub3 strain (AID 167); settings: S. cerevisiae bub3 mutant strain, at 50.0 µM, stronger effect = higher value
Procedure, shortened: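 Readout: yeast growth inhibition, expressed relative to vehicle-only wells. The test organism is a mutant strain from a panel with lesions in DNA repair or checkpoint genes.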

[6] = NCI Yeast Anticancer Drug Screen. Data for the mlh1 rad18 strain (AID 175); settings: S. cerevisiae mlh1 rad18 strain growth inhibition; at 50.0 µM; stronger effect = higher value
Procedure, shortened: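 Test agents were incubated with a yeast strain of defined genotype (DNA damage repair defect). Inhibition of growth was derived by comparison with vehicle-exposed cultures.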

Compound | growth inhibition [1] | growth inhibition [2] | growth inhibition [3] | growth inhibition [4] | growth inhibition [5] | growth inhibition [6]
O=C(N=C1SCCS1)Nc1cccc(Cl)c1 | 87% (active) | 5.7% | 44% | 11.3% | 11.4% | 37.2%
Cc1cc(C)c(S(=O)(=O)Nc2ccccc2F)c(C)c1 | 40.1% | 30.7% | 62.9% | 7.3% | 29.4% | 56.9%
CC(=O)NC1C(OCC(=O)NC(C)C(=O)NC(CCC(=O)NCCCCCNc2ccc([N+](=O)[O-])c3[nH]c4ccccc4c(=O)c23)C(N)=O)C(O)C(CO)OC1(C)OCc1ccccc1 (stereo unspecified) | -7.65% | -3.35% | 1.05% | 21.2% | -12.1% | 18.1%
CC1(c2ccccc2)CC(c2cccc([N+](=O)[O-])c2)=NO1 (stereo unspecified) | 27.4% | 15.9% | 36.9% | 34.9% | 28.6% | 23.4%
CCOC(=O)c1c(NCCO)c(-c2ccccc2)c(=O)n2c1[nH]c1ccccc12 | 2.1% | 6.6% | 4.8% | -1% | -0.9% | 14.9%
COC1OC2COC(c3ccccc3)OC2C(OC)C1OC(=O)c1ccccc1 (stereo unspecified) | -3.05% | 0.85% | -14.1% | -37.6% | -2.05% | 7.55%
CSC1=NC(C)(C)N=C(Oc2cc(Cl)cc(Cl)c2)N1 | -14.9% | -22.3% | -24.9% | -8.7% | -27.5% | -9.8%
CCCCCCCCCC(=O)OC | -24.1% | -16.9% | 8.4% | -12.8% | -0.25% | 6.2%
CC1CCC(=O)NCCCCC(=O)N1 (stereo unspecified) | 22.9% | 1.85% | 25.3% | 15.6% | 3.45% | 26.6%
COC(=O)CC[N+]1=CCC(c2ccccc2)(c2ccccc2)O1 | -9.55% | -24.9% | -20.8% | 5.8% | -15.9% | -7.65%
CN(C)c1nc2ccccn2c1C(=O)c1ccccc1 | 4.85% | -0.1% | -12.8% | -19.4% | -0.6% | -5.5%
COc1ccc(Cc2cc3c(cc2OC(C)=O)OCO3)cc1 | -4.2% | -10.3% | -5.75% | 8.9% | 38.2% | 7.25%
Cc1nc2c(sc3ccccc3n2C)c2nc3c(sc4ccccc4n3C)c(C)c12 | -3.95% | -4.2% | 1.45% | -24.4% | -2.6% | 15.1%
Cc1csc(-c2ccncc2)n1 | 6.05% | 6.9% | -1.55% | -8.3% | 20.5% | -5.35%
O=C1c2ccccc2C(=O)c2c(O)c3c(c(O)c21)CCCC3 | -14.4% | 7.55% | -1.05% | -9.65% | 1.95% | 5.7%
Cc1ccc(N=Nc2c(O)c(S(=O)(=O)O)cc3cc(S(=O)(=O)O)ccc23)c(C)c1 | 8.55% | -19.6% | -13.8% | 6.3% | -14% | 2.55%
COc1ccc(CC(O)CN2CCC(CCN)CC2)cc1 (stereo unspecified) | -19.8% | -7.45% | -12.2% | -47.9% | 23.6% | -5.65%
O=C(NCc1ccc(Cl)c(Cl)c1)Nc1ccccc1Cl | 10.6% | 24.4% | 23.3% | -2.7% | 24.8% | 17.9%
CCNCC(OC)C(COC)OC(=O)c1ccc([N+](=O)[O-])cc1 (stereo unspecified) | 15.1% | -11.6% | -7.65% | -32.9% | 20.4% | 7.25%
CN/N=C(/Cc1occc(=O)c1O)C(=O)Nc1ccc(C)c(C)c1 | 15.4% | 7.05% | -16.7% | 3.15% | 7.35% | 18.1%
Nc1nc(F)nc2c1ncn2C1OC(CO)C(O)C1O (stereo unspecified) | -10.3% | 2.25% | 8.25% | 0.1% | 2.15% | -12.2%

Compound | growth inhibition [1] | growth inhibition [2] | growth inhibition [3] | growth inhibition [4] | growth inhibition [5] | growth inhibition [6]
CC(=O)Oc1cccc2c1ccc1nonc12 | 1.75% | 0.35% | -2.2% | -49.8% | -11.4% | -3%
COc1cc(C(Nc2ccccn2)c2cc3c(cc2O)OCO3)cc(OC)c1O (stereo unspecified) | 28.2% | 46.5% | 39.3% | 30.9% | 15.7% | 24.2%
CN(C)Cc1cc(C(=O)c2ccccc2)c(O)cc1O | -38.4% | -4.05% | -0.9% | -23.6% | -2.05% | 13.2%
O=C(NCCN1CCCC1)NC1CCCCC1 | -2.25% | 2.35% | 3.85% | -69.5% | 8.2% | 14.8%
CC(=O)N1CCC23C(=O)CC4C(=CCOC5CC(=O)N(c6ccccc62)C3C54)C1 (stereo unspecified) | -19.1% | -23.9% | -4.5% | 8.9% | 3.55% | -4.8%
Cc1cc2c(cc1C)[n+](=O)c(C(=O)C/C(=N/OCCCc1ccccc1)C(=O)Nc1cc(Cl)ccc1Cl)c(C)n2[O-] | -35.1% | 1.8% | -7.2% | 19.2% | 9.1% | -10.3%
CCCCCC(=O)NC1CCCCC1 | 5.55% | 13.6% | 8.15% | -7.4% | -30.6% | 15.5%
O=C1c2ccc3c([nH]c4ccccc43)c2C(=O)N1c1ccccc1 | 19.7% | -2% | 21.8% | 11.9% | 13.3% | 7.35%
CC1=N/C(=C\c2ccc(N)cc2)C(=O)N1Nc1nnc(NN2C(=O)/C(=C/c3ccc(N)cc3)N=C2C)c2ccccc12 | -11.7% | -13.3% | 1.2% | 7.35% | -30.4% | -2.35%
O=C(O)O.O=C(O)O.O=C(O)O.[Co] | -9.35% | 38.3% | -2.75% | -11.6% | 8.65% | -5.05%
CCOC(=O)/C(F)=C/c1cccc(C#N)c1 | 41.6% | -3.35% | 8.1% | 24.7% | 30.7% | 23.9%
Clc1ccc(-n2cccc2)cc1 | -4.75% | 0.25% | 10.7% | 5.8% | -19.6% | -6.3%
CC(NC(=O)C(Cc1ccc(O)cc1)NC(=O)C(C)NC(=O)OCc1ccccc1)C(=O)O (stereo not drawn) (Cbz-Ala-Tyr-Ala-OH; configuration not given here) | 12.2% | 13.3% | 13.7% | -4.25% | -5.8% | 16.9%
CCOc1ccc2cc3c(nc2n1)[nH]c1ccccc13 | -27.4% | 4.15% | -0.3% | -16.1% | 8.25% | 11.1%
CCn1c2ccccc2c2c(-c3ccccc3)cc3c(c21)C(=O)N(c1ccccc1)C3=O | -0.3% | -8.95% | 3.45% | -54% | -7.9% | -9.9%
COc1ccc(CCNC(=O)CC2CCN(C)CC2)cc1OC | -1.05% | -6.7% | 10.2% | -7.4% | 15.2% | -3.75%
O=C(/C=C/c1ccc2c(c1)OCO2)c1cccc2ccccc12 | -4.4% | -14.6% | -17.4% | 4.05% | -3% | 5%
Cc1nn(C)c2c1C(=O)N(C)CC(=O)N2C | -25.1% | -38.9% | -22.9% | -14.2% | -20.8% | -8.25%
COc1cc(Br)c2ncccc2c1 | 1.75% | -0.6% | 3.85% | 4.05% | 2.2% | -14.5%
O=C(NC(Nc1ccc(F)cc1)(C(F)(F)F)C(F)(F)F)C(C(F)(F)F)C(F)(F)F | 87.4% (active) | 88.6% (active) | 91.8% (active) | 92.2% (active) | 90.7% (active) | 93.2% (active)
